DT40 TDP1 no CPT: qHTS for Inhibitors of human tyrosyl-DNA phosphodiesterase 1 (TDP1): qHTS in cells in absence of CPT. DT40 Tdp1-/- hTDP1 cells, no CPT, ATP luminescence, 48 h. Potency, µM (highest dose often 46.2 µM), for the others: at the highest dose activity change, negative = growth inhibition, most hits filed as inhibitors. 15% of 420,000 active. AID 686978, 2013; note: % is set by controls: 0 for no effect and ±100 for the full control effect; nearly all actives have a fitted effect of over 55% in size
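A cellular qHTS used chicken DT40 cells lacking endogenous Tdp1 but carrying stably transfected human TDP1. Compounds were applied without camptothecin, and cell growth kinetics were judged by ATP-dependent luminescence after ≥48 hr.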
S2 tox: viability counter-screen for ATXN expression inhibitors. 0.49% of 400,000 active. Potency, µM (highest dose often 56.7 µM), most hits filed as cytotoxic. S2 cells (HEK-293 line with an ATXN2-luciferase reporter) viability, CellTiter-Fluor protease fluorescence, 24 h. AID 651635; note: nearly all actives have a fitted effect of over 40% in size
TGFb SMAD3 inh: inhibitors of TGF-b signaling; HepG2 CAGA-GFP TGF-b/SMAD3 reporter, GFP fluorescence, 18 h; TGF-beta stimulated, 500 pg/mL final; Potency, µM (highest dose often 46.1 µM), for the others: at the highest dose activity, negative = inhibition, actives largely listed as inhibitors; 1.2% of 410,000 active; AID 588855; note: % is set by controls: 0 for no effect and ±100 for the full control effect; nearly all actives have a fitted effect of over 65% in size
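Inhibition was scored as loss of TGF-beta-induced (500 pg/mL final, 18 hours, 37 degrees C) GFP in HEPG2 cells carrying a CAGA-GFP reporter, in DMEM with 1% FBS. Well GFP was summed per cell; Activity was normalised to unstimulated and stimulated DMSO wells, then concentration-response fitting.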
ATXN2 expr inh: inhibitors of ATXN2 expression; HEK-293 ATXN2-luciferase reporter, luminescence, 24 h; Potency, µM (top dose mostly 57 µM), for the others: top-dose activity change, negative = inhibition, usual class: inhibitors; 0.72% of 360,000 active; AID 1745845; note: % is set by controls: 0 for no effect and ±100 for the full control effect; nearly all actives have a fitted effect of over 55% in size
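ATXN2-luciferase reporter cells (luciferase flanked by upstream and downstream ATXN2 gene portions) were treated 24 h at 37 °C with compounds at up to 57 uM. SteadyGlo luminescence gave expression; GF-AFC fluorescence gave viability.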
HepG2 tox: counter-screen for TGF-b inhibitors: cytotoxicity in HepG2 cells; HepG2 CAGA-GFP viability, ATP luminescence, 18 h; Potency, µM (series often up to 46.1 µM), for the others: at the highest dose activity change, negative = cytotoxicity, hits mostly cytotoxic; 0.76% of 410,000 active
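CellTiter-Glo luminescence gave cytotoxicity after 18 hours at 37 degrees C. The cells were HepG2 CAGA-GFP in 1% FBS DMEM, stimulated with 500 pg/mL TGF-beta after compound addition. %Activity was normalised to no-cell wells (complete cell-killing) and DMSO (no toxicity), and curves were fitted and classified.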
DT40 TDP1 CPT: growth inhibition of DT40 Tdp1-/-;hTDP1 cells with camptothecin (screen for TDP1 inhibitors) | chicken DT40 Tdp1-/-;hTDP1 cells + 20 nM CPT, ATP luminescence, 48 h | Potency, µM (top dose mostly 46.2 µM), for the others: at the highest dose activity change, negative = growth inhibition, hits mostly inhibitors | 12% of 420,000 active | AID 686979; note: % is set by controls: 0 for no effect and ±100 for the full control effect; nearly all actives have a fitted effect of over 55% in size
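Chicken DT40 Tdp1-/- cells stably complemented with human TDP1 were seeded at 400 cells/well in medium containing 20 nM camptothecin, exposed to pin-transferred compounds, and grown at 37 °C for at least 48 hr. Viability was read as ATP luminescence.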
The depositor's hits bear a star; i = inactive; ? = inconclusive; . = not tested or not shown. Hits are enriched below; roughly 17% of the tested compounds scored in any of these assays. Calls come from the whole dose curve; as a rule, active = well fitted curve in the direction sought with a large enough effect; inconclusive = small, poorly fitted or top-dose-only effect, or another doubt; inactive = no such curve, though single readings can be large; an effect the other way counts as inactive or inconclusive. Potency is the fitted concentration of half-maximal effect.

SMILES	DT40 TDP1 no CPT	S2 tox	TGFb SMAD3 inh	ATXN2 expr inh	HepG2 tox	DT40 TDP1 CPT
Cc1ccc2cc(C#N)c(N3CCCN(S(=O)(=O)c4ccc(F)cc4)CC3)nc2c1	15µM*	i	-6%	-6%	-3%	?
Cc1ccc(C)c(CN2C(=O)c3ccccc3S(=O)(=O)c3ccc(C(=O)N4CCN(c5ccccn5)CC4)cc32)c1	?	.	.	.	-23%	?
Cc1oc(-c2ccc(Cl)cc2)cc1C(=O)/C(C#N)=C/Nc1cccc(OC(F)(F)F)c1	?	i	29%	-16%	0%	?
Cc1cccc(N2CCN(C(=O)CSCc3c(C)noc3C)CC2)c1C	7.3µM*	i	-12%	-1%	-14%	21µM*
NC(=S)N/N=C/c1ccc2cccc(OCc3ccccc3)c2n1	29µM*	i	0%	-24%	-7%	?
CCOC(=O)c1c(NC(=O)COc2cccc3c2CCN(C)C3=O)sc2c1CCC2	9.2µM*	?	-8%	?	4%	13µM*
COc1ccccc1-n1cnc2c(c1=O)c1nc3ccccc3nc1n2-c1ccc(C)c(C)c1	18µM*	i	-1%	.	-2%	-77%
Cc1cc(C(=O)NCCc2ccccc2)ccc1[N+](=O)[O-]	-17%	i	9%	65%	-19%	-10%
CCOC(=O)c1cccc(NC(=O)C2CCCN(S(=O)(=O)c3c(C)n[nH]c3C)C2)c1 (configuration not stated)	?	i	-20%	-15%	-32%	?
COc1ccccc1OCCNc1nc2c(c(=O)n(C)c(=O)n2C)n1C	18µM*	i	-4%	-1%	8%	29µM*
CCCN(C(=O)c1cn(C)c(=O)c2cc(OC)c(OC)cc12)c1ccc(CC)cc1	?	i	4%	-8%	-15%	?
CC1c2[nH]c3ccccc3c2CCN1C(=O)Nc1ccccc1 (configuration not stated)	23µM*	i	-4%	-18%	-2%	23µM*
O=C(Nc1ncc2c(n1)CC(c1ccc(Cl)cc1)CC2=O)c1ccco1 (configuration not stated)	?	i	-5%	-19%	-27%	?
O=C(Nc1ccccc1N1CCN(c2ccccc2)CC1)C12CC3CC(CC(C3)C1)C2	21µM*	i	-4%	-4%	-15%	?
CCc1ccc(NC(=O)C2CCC(CNS(=O)(=O)c3cccs3)CC2)cc1 (configuration not stated)	?	i	8%	5%	-6%	-5%
N/C(=N\OC(=O)c1ccco1)c1ccc(Cl)cc1	-13%	i	2%	56%	5%	-13%
CCOC(=O)c1c(C)c(-c2ccccc2)n(CC(=O)NC2CCCCC2)c1C	-10%	i	1%	12%	-6%	1%
CCn1cc(C(=O)NCCCOC)c(=O)c2cc(S(=O)(=O)N(C)C3CCCCC3)ccc21	?	i	-16%	-20%	-10%	-31%
CC(O)(c1cccnc1)c1nc(-c2cccc(C(F)(F)F)c2)cs1 (configuration not stated)	15µM*	i	5%	-18%	-28%	18µM*
CC1CCCN(C2=C(NS(=O)(=O)c3ccc(Br)cc3)C(=O)c3ccccc3C2=O)C1 (configuration not stated)	12µM*	i	-1%	2%	1%	?
CCOc1ccc(-c2cccc(NC(=O)COc3ccc(Cl)cc3)c2)nn1	?	i	-8%	1%	-11%	?
O=C(/C(=C/O)N=Nc1ccc(Cl)cc1)c1ccncc1	26µM*	i	?	-32%	-100%	15µM*
NS(=O)(=O)c1ccc(CCNC(=O)CN2CCC(Cc3ccccc3)CC2)cc1	16µM*	i	-9%	-24%	-21%	?
